# Laboratory results from PubChem BioAssay.
# A number with no mark means an inactive call.
# System: XIP peptide (Xip251-270) binding
# Assay: XIP fragment 251-270 binding compounds – biochemical, small-molecule microarray, fluorescence 635/667 nm, 0.1 µg/mL protein, primary screen (AID 1182)
# Details: fluorescent protein binding, 635 nm, higher = more signal, called active from +8 up or from −8 down
row,Structure (SMILES),composite z-score
1,COC(=O)[C@@H]1CC[C@H](C)[C@@H](c2ccc(Br)cc2)N1,1.53
2,CCc1cc2c(nc1CC)CCN(CCC(C)=NOC(C)CN1CCCCc3nc(C)c(C)cc31)C2 (stereo not drawn),0.531
3,CCOC(=O)[C@H](Cc1ccccc1)NC(=O)CCC1CC(OC(=O)NCc2ccc3c(c2)OCO3)CC2(CCCC(COC(=O)NCCOc3ccccc3)O2)O1 (stereo partly drawn),-0.125
4,COC(=O)[C@@H]1CC[C@H](C)[C@@H](c2ccc(C)cc2)N1C(=O)c1ccc(C=NOC[C@H]2O[C@H](c3ccccc3)C=C[C@@H]2Oc2ccc(OC)cc2)cc1,0.176
5,COC(=O)CC=C[C@@H](C)[C@@H](C=NOC[C@@H](C)[C@H](OCc1ccccc1)C(C)C)OC,0.0918
6,CCOC(=O)CCN1C(=O)[C@H]2[C@@H]3C(=CC[C@H]2C1=O)C(=O)[C@H]1O[C@H]1[C@H]3O,-0.0103
7,CC(CCN1CCCc2nc(C)c(C)cc21)=NOC[C@@H](C)[C@H](OCc1ccccc1)C(C)C,-0.563
8,O=C1[C@H]2CCn3c(=O)n(Cc4cc5c(cc4Cl)OCO5)c(=O)n3[C@H]2[C@H](O)[C@@H]2O[C@H]12,0.188
9,CCC1=NOC(CCC2CC(OC(=O)NCc3cccc4c3OCO4)CC3(CCCC(COC(=O)NCCc4ccc(Cl)cc4)O3)O2)C1 (stereo not drawn),0.214
10,C=CC[C@@H]1C=C[C@H](ON=CC[C@@H]2C=C[C@H](OC(C)=O)[C@@H](COC(C)=O)O2)[C@@H](CO)O1,0.571
11,CO[C@@H]1COC(=O)[C@H](COCc2ccccc2)NC(=O)CC=C[C@@H](C)[C@H](OC)COC(=O)[C@@H](C)NC(=O)CC=C[C@H]1C,0.455
12,O=C1C[C@@H](O)[C@@H](O)[C@@H]2[C@@H]3C(=O)N(Cc4ccccc4)C(=O)[C@@H]3CC[C@H]12,-0.317
13,CC(C)CN1CCc2nc(-c3ccccc3)c3c(c2C1)CO[C@@H](C)C3,0.973
14,COC(=O)[C@@H]1CC[C@H](C)[C@@H](c2ccc(Br)cc2)N1C(=O)C(F)(F)F,0.0945
15,CC(C)[C@@H](OCc1ccccc1)[C@H](C)C=NO[C@H](C)c1cn([C@@H]2COC[C@H]2O)nn1,-0.0971
16,CCN1C(=O)[C@H]2[C@H]3[C@H](O)[C@H](O)CC(=NO[C@@H](C)c4cc(-c5c(C)cc(C)cc5C)no4)[C@@H]3CC[C@H]2C1=O,0.359
17,CCOC(=O)NN=C1C[C@@H](O)[C@@H](O)[C@@H]2[C@@H]3C(=O)N(CC)C(=O)[C@@H]3CC[C@H]12,0.124
18,CON(C)C(=O)c1nnc2c(n1)[nH]c1ccccc12,-0.132
19,CCc1cc2c(nc1CC)CCN(CCC(C)=NOCC[C@@H]1C=C[C@H](OC(C)=O)[C@@H](COC(C)=O)O1)C2,-0.0297
20,CC(C)CON=C1C[C@@H](O)[C@@H](O)[C@@H]2[C@@H]3C(=O)N(c4ccc(F)cc4F)C(=O)[C@@H]3CC[C@@H]12,0.681
21,COC(=O)CC=C[C@@H](C)[C@@H](C=NOC[C@@H](O)COCc1ccco1)OC,0.146
22,C[C@H]1CC[C@H]2C(=O)O[C@H](CO)CN2[C@@H]1c1ccc(Br)cc1,-0.0442
23,COC(=O)[C@H](C)NC(=O)CCC1CC(OC(=O)NCc2ccc3c(c2)OCO3)CC2(CCCC(COC(=O)NCCCN3CCCC3=O)O2)O1 (stereo partly drawn),0.045
24,CC(C)CON=C1C[C@@H](O)[C@@H](O)[C@@H]2[C@@H]3C(=O)N(C(C)(C)C)C(=O)[C@@H]3CC[C@@H]12,0.0494
25,COC(=O)[C@H](C)NC(=O)CCC1CC(OC(=O)NCCc2ccc(F)cc2)CC2(CCCC(COC(=O)NCc3ccccc3)O2)O1 (stereo partly drawn),0.166
26,O=C1[C@H]2[C@H]3[C@H](O)[C@H](O)CC(=NO[C@@H]4O[C@H](CO)[C@@H](O)[C@H](O)[C@H]4O)[C@@H]3CC[C@H]2C(=O)N1C[C@@H]1CCCO1,0.357
27,CC(CCC(=O)OC[C@H]1O[C@H](C#Cc2ccccc2)C=C[C@@H]1Oc1ccc(C)cc1)=NO[C@@H](C)c1cc(-c2c(C)cc(C)cc2C)no1,0.0185
28,COC(=O)[C@H](C)NC(=O)CCC1CC(OC(=O)NCc2cccc3ccccc23)CC2(CCCC(COC(=O)NCCOc3ccccc3)O2)O1 (stereo partly drawn),2.12
